# Bioassay records: PubChem BioAssay, several laboratories
# Rce1 inh = inhibitors of yeast Ras-converting enzyme; calls only; AID 2563; 290,000 compounds, 0.27% hits; Q03530; yeast membranes, quenched prenylated peptide cleavage fluorescence;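 active = fall in fluorescence gain of 50% or more versus controls, with final raw signal at or below 3038400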
# ADAM10 inh = ADAM10 inhibition, QFRET primary screen | O14672 | recombinant ADAM10, EDANS/DABCYL FRET peptide cleavage, 3 h | inhibition, % at 7 µM | 370,000 compounds, 0.62% hits;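 active = inhibition above a per-campaign cutoff equal to the mean of compounds falling between control-based bounds plus 3 SD, cut at about 20% in these data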
# PLC-beta3 inh = PLC-beta3 (human) inhibition, primary screen | inhibition, % at 12.2 µM | Q01970 | 370,000 compounds, 0.18% hits | Purified PLC-beta3, fluorogenic substrate, fluorescence; in the data active = inhibition above about 11%
# ADAM17 inh = ADAM17 inhibition, QFRET primary screen. inhibition, % at 6.95 µM. P78536. recombinant ADAM17, EDANS/DABCYL FRET peptide cleavage. 370,000 compounds, 0.83% hits;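 active = inhibition above the mean of compounds lying between control limits plus 3 SD, set per campaign, cut at about 8.5% in these data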
# PLC-gamma1 inh = inhibitors of human phospholipase C gamma1; AID 720700; purified PLC-gamma1, fluorogenic substrate, fluorescence; inhibition, % at 12.2 µM; 370,000 compounds, 0.84% hits; in the data active = inhibition above about 9.5%
# ADAM10 ctr = inhibits human ADAM10 in ADAM17 exosite counter-screen. shares compounds with ADAM17 inh. recombinant ADAM10, EDANS/DABCYL FRET peptide cleavage, 3 h. inhibition, % at 6.95 µM. 2,900 compounds, 47% hits. AID 743256;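 active = mean inhibition over the triplicate runs exceeds the activity threshold set in the earlier primary screen, cut at about 20% in these data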
# ADAM17 confirm = human ADAM17 inhibition, confirmation; inhibition, % at 6.95 µM; shares compounds with ADAM17 inh; 2,900 compounds, 65% hits; recombinant ADAM17, EDANS/DABCYL QFRET peptide cleavage;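 active = mean inhibition across replicates above the hit cutoff set in the primary screen, cut at about 8.5% in these data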
# A number is an active result; – = inactive; · = no result shown. Shown are actives, neighbours in structure and some others; about 2.1% of the full set was active somewhere.
SMILES,Rce1 inh,ADAM10 inh,PLC-beta3 inh,ADAM17 inh,PLC-gamma1 inh,ADAM10 ctr,ADAM17 confirm
Cc1cc(NC(=O)/C(C#N)=C/c2ccco2)n(-c2ccccc2)n1,–,–,–,9.0,–,20.3,11.2
COc1ccc(-c2nn(-c3ccccc3)cc2/C=N/NC(=O)c2cccc(S(=O)(=O)Nc3ccccc3Cl)c2)cc1,–,–,–,9.2,–,–,–
CC(=O)Nc1cccc(-c2ccnc3c2CC(C(=O)Nc2ccc(Cl)cc2)O3)c1 (configuration not stated),·,–,–,–,–,·,·
NC(=O)CNCCC(c1ccccc1)c1ccccc1,·,–,–,9.8,–,–,–
Cc1cc2occ(CC(=O)N(C)CC(=O)Nc3ccccc3Cl)c2cc1C,–,–,–,–,–,·,·
Cc1ccc(S(=O)(=O)Nc2cccc(C(=O)NCCCN3CCCC3=O)c2)cc1F,–,–,–,–,–,·,·
COc1cc(C)c(C(=O)Oc2cc(C)c(C(=O)O)c(O)c2C)c(O)c1C,–,–,–,11.1,–,–,10.7
O=C(Nc1ccn(Cc2ccccc2F)n1)c1ccc(COc2ccccc2Cl)cc1,–,–,–,13,–,31,18
C[C@@H](NC(=O)c1nc[nH]c1C(=O)N1CCc2ccccc2C1)c1ccccc1,·,–,–,9.0,–,–,–
COc1ccc(Cl)cc1N1C(=O)CC(N2CCN(S(=O)(=O)c3ccccc3F)CC2)C1=O (configuration not stated),·,–,–,–,–,·,·
Cc1ccc(SCc2cc(=O)c3c(=O)n(-c4ccccc4)[nH]c3[nH]2)cc1,–,–,–,10,–,22,14
O=S(=O)(Nc1ccc(-c2csc(-c3ccccc3)n2)cc1)c1ccc(F)cc1,–,–,–,11.3,–,20.4,18.7
CCOC(=O)C1(CCCc2ccccc2)CCN(C(=O)CCn2cncn2)CC1,–,–,–,–,–,·,·
CCCCCCCCN1C(=O)[C@H](CC(=O)N2CCN(C(=O)c3ccco3)CC2)C[C@@]2(C(=O)OC)CC(C)(C)CC=C12,·,–,–,–,–,·,·
O=C(COC(=O)COc1ccc(Br)cc1)NCc1ccc2c(c1)OCO2,·,–,–,–,–,·,·
O=C(COC(=O)c1ccccc1C(=O)c1ccccc1)Nc1ccc(SC(F)F)cc1,–,–,–,9.0,–,·,·
Cc1cccc(N2CCN(C(=O)CCCn3c(=O)c4cccn4c4cccnc43)CC2)c1C,–,–,–,–,–,·,·
Nn1c(SCC(=O)Nc2nccs2)nnc1-c1cc(-c2ccc(F)cc2)n[nH]1,·,–,–,–,–,·,·
COc1ccccc1CCn1cnc(-c2ccc(F)cc2F)c1CC(C)C,·,–,–,10.3,–,29.5,14.1
Cc1ccc(-n2c(C3CC3c3ccc(Cl)cc3)n[nH]c2=S)cc1 (configuration not stated),–,–,–,12,–,–,12
Cc1oc(-c2ccc(-c3ccccc3)cc2)nc1CN1CCN(CC(=O)N(C)C)CC1,–,–,–,–,–,·,·
O=S(=O)(Nc1ccc(O)c(Sc2nc3ccccc3s2)c1)c1cccc2ccccc12,–,–,–,9.0,–,42.0,22.3
COC(=O)[C@@H](N)Cc1ccc(O)cc1,–,·,·,·,·,·,·
CC1C(=O)C(C)C(c2cc(Cl)ccc2O)NC1c1cc(Cl)ccc1O (configuration not stated),–,–,–,9.6,–,32.5,16.5
Cc1nnc(SCC(=O)NC2CCCC(C)C2C)n1N (configuration not stated),·,–,–,–,–,·,·
SMILES,Rce1 inh,ADAM10 inh,PLC-beta3 inh,ADAM17 inh,PLC-gamma1 inh,ADAM10 ctr,ADAM17 confirm
CCOC(=O)CC[C@H]1CC[C@]2(CCCN(C(=O)c3ccc4ccccc4n3)C2)O1,·,–,–,–,–,·,·
O=c1[nH][nH]c(-c2ccccc2)c1C=Nc1ccc(C(F)(F)F)cc1,–,–,–,13,–,–,–
COC(=O)[C@]12C[C@H](CC(=O)NCc3cccc(C(F)(F)F)c3)C(=O)N(Cc3ccc4c(c3)OCO4)C1=C[C@H](C(C)(C)C)O[C@@H]2C,·,–,–,12.8,–,54.3,19.1
CCC1CCCCN1C(=O)c1ccc(OC2CCN(C(=O)CCOC)CC2)cc1 (configuration not stated),–,–,–,–,–,·,·
Cc1ccc(Cl)c(NC(=O)COC(=O)CNS(=O)(=O)/C=C/c2ccccc2)c1Cl,–,–,–,9.1,–,–,–
O=C(NC(Cc1c[nH]c2ccccc12)C(=O)OCC(=O)c1cccc2ccccc12)c1cccs1 (configuration not stated),–,–,–,9.5,–,–,8.9
CC(C)CC1C(=O)N(Cc2cn(CCC3OCCO3)nn2)CCS(=O)(=O)N1Cc1ccc(-c2cccc(CO)c2)cc1 (configuration not stated),·,–,–,–,–,·,·
NC(=O)CSc1ncc(-c2ccc([N+](=O)[O-])cc2)[nH]1,–,–,–,–,–,·,·
COc1ccc(N(CC(=O)NCCc2ccc(Cl)cc2)S(=O)(=O)c2c(C)[nH]c(=O)[nH]c2=O)cc1,–,–,–,–,–,·,·
CC(=O)c1cccc(-c2ccnc3c2CC(C(=O)Nc2cccc(C(F)(F)F)c2)O3)c1 (configuration not stated),·,–,–,8.9,–,–,–
COc1c(C(CC(C)C)OC(C)=O)ccc2c1C(=O)OCc1cc(C)cc(O)c1O2 (configuration not stated),–,–,–,11.8,–,26.8,15.8
C#CCN(C[C@@H]1[C@@H](OC(=O)Nc2cccs2)[C@@H](OC(=O)Nc2cccs2)Cn2c(=O)n(CCCCCC)c(=O)n21)S(=O)(=O)c1ccc(C)cc1,·,–,–,10.5,–,–,10.4
CCOc1ccc(NC(=O)CN(C)C(=O)CCc2ccccc2Cl)cc1OCC,–,–,–,–,–,·,·
C[C@@H]1CCCCO[C@@H](CN(C)Cc2ccc(Cl)c(Cl)c2)[C@@H](C)CN([C@H](C)CO)C(=O)c2cc(NC(=O)CCC(F)(F)F)ccc2O1,·,–,–,9.2,–,43,22
Cc1c(-c2cccc(Cl)c2)nc2ccccc2c1C(=O)OCC(=O)Nc1ccc2c(c1)OCO2,–,–,–,–,–,·,·
Cc1cc(C(=O)N/N=C/c2cccc([N+](=O)[O-])c2O)n[nH]1,–,–,–,–,–,·,·
Cc1cc(Cl)ccc1OCc1n[nH]c(=S)n1C1CCCCC1,–,–,–,9.3,–,30.3,11.0
COc1ccc(NC(=O)c2c[nH]n3c(=O)cc(C4CCN(C(=O)OC(C)(C)C)CC4)nc23)cc1Cl,–,–,–,–,–,·,·
CCOc1ccc(C(=O)c2nc3c(n2O)CCCC3)cc1,–,–,–,9.8,–,–,9.7
CCc1nc2ccc(C(=O)Nc3cccc(OCC(=O)N(C)C)c3)cn2c1N(C)Cc1cc2ccccc2s1,·,–,–,–,–,·,·
O=C(c1cc(COc2c(F)cccc2F)on1)N1CCC(c2ccccc2Cl)C1 (configuration not stated),–,–,–,9.5,–,–,11
